Experimental data as given in PubChem BioAssay (EPA / NIEHS).
Results filed as inconclusive are left out. Activity calls are given as the source filed them. Rule for the calls: active = hit-call score of the fitted dose curve at least 0.9, where 1 is the maximum; inconclusive = response in the unintended direction; inactive = score below 0.9.

Molecular target: Cellular tumor antigen p53 (Homo sapiens) (UniProt P04637)
Sequence (P04637 whole entry, looked up): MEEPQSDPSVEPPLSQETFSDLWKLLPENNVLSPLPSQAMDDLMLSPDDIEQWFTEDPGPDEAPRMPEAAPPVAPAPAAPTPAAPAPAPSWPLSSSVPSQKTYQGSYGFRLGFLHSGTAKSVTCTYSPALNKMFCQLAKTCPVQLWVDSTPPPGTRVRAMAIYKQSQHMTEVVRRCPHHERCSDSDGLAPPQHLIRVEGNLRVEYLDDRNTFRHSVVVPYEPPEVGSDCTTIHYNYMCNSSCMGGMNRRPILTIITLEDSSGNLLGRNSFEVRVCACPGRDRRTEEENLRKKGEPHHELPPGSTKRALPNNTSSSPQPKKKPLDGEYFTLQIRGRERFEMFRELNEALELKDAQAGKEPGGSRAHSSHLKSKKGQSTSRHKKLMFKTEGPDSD
Assay: TOX21_p53_BLA_p3_ratio: Tox21 HCT-116 p53 Agonism Beta-lactamase Assay, Ratio, Phase 3 (AID 2283596)
Summary of the method: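 Cells were seeded at 4000/well, rested 5 h at 37C, then dosed with DMSO compound solutions (217-fold dilution) for 16 h. CCF4-AM substrate was loaded for 2 h at room temperature, and the 460/530 nm emission ratio was fitted for gain of signal versus DMSO.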
With `Cc1ccccc1[N+](=O)[O-]` the outcome was “inactive”.
With `Cc1ccccc1O` the outcome was “inactive”.
For `CC1=C2C[C@H]3[C@@H](CC=C4C[C@@H](O)CC[C@@]43C)[C@@H]2CC[C@]12O[C@@H]1C[C@H](C)CN[C@H]1[C@H]2C`, the outcome was “inactive”.
With `CCCN(CCC)N=O` the outcome was “inactive”.
For `CCC(=O)O[C@H]1CC[C@H]2[C@@H]3CCC4=CC(=O)CC[C@]4(C)[C@H]3CC[C@]12C`, the outcome was “inactive”.
For `O=C(O)C(F)(F)C(F)(F)C(F)(F)C(F)(F)C(F)(F)F`, the outcome was “inactive”.
For `Oc1ccc(Cl)cc1Cl`, the outcome was “inactive”.
With `O=S(=O)(O)C(F)(F)C(F)(F)C(F)(F)C(F)(F)F` the outcome was “inactive”.
With `COc1ccc(O)c(C(C)(C)C)c1` the outcome was “inactive”.
In the case of `c1ccc(-c2ccccc2)cc1`, the outcome is reported as “inactive”.
For `Cc1cc(O)ccc1Cl`, the outcome was “inactive”.
In the case of `C1CC2OC2CC1C1CO1` (centres undefined), the outcome is reported as “inactive”.
In the case of `O=C(NC(=O)c1cc(F)c(F)cc1Cl)Nc1cc(F)ccc1N1CCC(C(=O)O)CC1`, the outcome is reported as “inactive”.
With `Nn1cnnc1` the outcome was “inactive”.
For `O=C(O)C(F)(F)C(F)(F)C(F)(F)C(F)(F)C(F)(F)C(F)(F)C(F)(F)C(F)(F)C(F)(F)F`, the outcome was “inactive”.
With `CCCCCCCCOC(=O)c1ccccc1C(=O)OCCCCCCCC` the outcome was “inactive”.
For `Clc1ccc(C(Cl)(Cl)Cl)cc1`, the outcome was “inactive”.
For `O=S(=O)(O)C(F)(F)C(F)(F)C(F)(F)C(F)(F)C(F)(F)C(F)(F)F`, the outcome was “inactive”.
For `C=CC(N)=O`, the outcome was “inactive”.
For `Cc1cccc(C)c1N`, the outcome was “inactive”.
In the case of `ClC1=C(Cl)[C@]2(Cl)[C@@H]3[C@@H]4C[C@@H]([C@H]5O[C@@H]45)[C@@H]3[C@@]1(Cl)C2(Cl)Cl`, the outcome is reported as “inactive”.
With `CCOCCOC(C)=O` the outcome was “inactive”.

Test system: not listed separately
Assay: TOX21_p53_BLA_p4_viability: Viability Assessment in the Tox21 HCT-116 p53 Agonism Beta-lactamase Assay, Phase 4 (AID 2283597);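 note: hits lower the luminescence signal meaning cytotoxicity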
Summary of the method: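 Readout: ATP luminescence (CellTiter-Glo), measured 30 min after reagent addition at RT. The reagent followed a 2 h CCF4-AM incubation, and the cells had been exposed to compound for 16 h at 37C.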
With `Cc1ccccc1[N+](=O)[O-]` the outcome was “inactive”.
In the case of `Cc1ccccc1O`, the outcome is reported as “inactive”.
With `CCCN(CCC)N=O` the outcome was “inactive”.
For `Oc1ccc(Cl)cc1Cl`, the outcome was “inactive”.
In the case of `O=S(=O)(O)C(F)(F)C(F)(F)C(F)(F)C(F)(F)F`, the outcome is reported as “inactive”.
In the case of `COc1ccc(O)c(C(C)(C)C)c1`, the outcome is reported as “inactive”.
For `Cc1cc(O)ccc1Cl`, the outcome was “inactive”.
In the case of `C1CC2OC2CC1C1CO1` (centres undefined), the outcome is reported as “inactive”.
For `O=C(NC(=O)c1cc(F)c(F)cc1Cl)Nc1cc(F)ccc1N1CCC(C(=O)O)CC1`, the outcome was “inactive”.
With `Nn1cnnc1` the outcome was “inactive”.
With `O=C(O)C(F)(F)C(F)(F)C(F)(F)C(F)(F)C(F)(F)C(F)(F)C(F)(F)C(F)(F)C(F)(F)F` the outcome was “inactive”.
With `O=S(=O)(O)C(F)(F)C(F)(F)C(F)(F)C(F)(F)C(F)(F)C(F)(F)F` the outcome was “inactive”.
With `Cc1cccc(C)c1N` the outcome was “inactive”.
With `N#Cc1ccc(N(CC(N)=O)CC(F)(F)F)cc1C(F)(F)F` the outcome was “inactive”.
With `CC#Cc1cc(C)nc(Nc2ccccc2)n1` the outcome was “inactive”.
For `ClC1=C(Cl)[C@]2(Cl)[C@@H]3[C@@H]4C[C@@H]([C@H]5O[C@@H]45)[C@@H]3[C@@]1(Cl)C2(Cl)Cl`, the outcome was “inactive”.
With `CCOCCOC(C)=O` the outcome was “inactive”.
With `CCCCCCCCCc1ccc(O)cc1` the outcome was “inactive”.

Molecular target: Cellular tumor antigen p53 (Homo sapiens) (UniProt P04637)
Assay: TOX21_p53_BLA_p5_ratio: Tox21 HCT-116 p53 Agonism Beta-lactamase Assay, Ratio, Phase 5 (AID 2283599)
Summary of the method: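 HCT-116 p53-bla cells (4000/well) plated 5 h, dosed with compound (217-fold DMSO dilution) for 16 h at 37 C; CCF4-AM substrate 2 h at room temperature. Activity is the 460/530 nm emission ratio (405 nm excitation), fitted in gain-of-signal direction versus DMSO.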
For `Cc1ccccc1[N+](=O)[O-]`, the outcome was “inactive”.
In the case of `Cc1ccccc1O`, the outcome is reported as “inactive”.
With `CC1=C2C[C@H]3[C@@H](CC=C4C[C@@H](O)CC[C@@]43C)[C@@H]2CC[C@]12O[C@@H]1C[C@H](C)CN[C@H]1[C@H]2C` the outcome was “inactive”.
With `CCCN(CCC)N=O` the outcome was “inactive”.
In the case of `CCC(=O)O[C@H]1CC[C@H]2[C@@H]3CCC4=CC(=O)CC[C@]4(C)[C@H]3CC[C@]12C`, the outcome is reported as “inactive”.
In the case of `O=C(O)C(F)(F)C(F)(F)C(F)(F)C(F)(F)C(F)(F)F`, the outcome is reported as “inactive”.
For `Oc1ccc(Cl)cc1Cl`, the outcome was “inactive”.
In the case of `O=S(=O)(O)C(F)(F)C(F)(F)C(F)(F)C(F)(F)F`, the outcome is reported as “inactive”.
For `COc1ccc(O)c(C(C)(C)C)c1`, the outcome was “inactive”.
In the case of `c1ccc(-c2ccccc2)cc1`, the outcome is reported as “inactive”.
In the case of `Cc1cc(O)ccc1Cl`, the outcome is reported as “inactive”.
In the case of `O=C(O)C(F)(F)C(F)(F)C(F)(F)C(F)(F)C(F)(F)C(F)(F)C(F)(F)C(F)(F)C(F)(F)F`, the outcome is reported as “inactive”.
In the case of `CCCCCCCCOC(=O)c1ccccc1C(=O)OCCCCCCCC`, the outcome is reported as “inactive”.
With `Clc1ccc(C(Cl)(Cl)Cl)cc1` the outcome was “inactive”.
In the case of `O=S(=O)(O)C(F)(F)C(F)(F)C(F)(F)C(F)(F)C(F)(F)C(F)(F)F`, the outcome is reported as “inactive”.
For `C=CC(N)=O`, the outcome was “inactive”.
For `Cc1cccc(C)c1N`, the outcome was “inactive”.
For `N#Cc1ccc(N(CC(N)=O)CC(F)(F)F)cc1C(F)(F)F`, the outcome was “inactive”.
In the case of `CCCCCCOC(=O)c1ccccc1C(=O)OCCCCCC`, the outcome is reported as “inactive”.
With `ClC1=C(Cl)[C@]2(Cl)[C@@H]3[C@@H]4C[C@@H]([C@H]5O[C@@H]45)[C@@H]3[C@@]1(Cl)C2(Cl)Cl` the outcome was “inactive”.
In the case of `CCOCCOC(C)=O`, the outcome is reported as “inactive”.
In the case of `CCCCCCCCCc1ccc(O)cc1`, the outcome is reported as “inactive”.

Test system: not listed separately
Assay: TOX21_p53_BLA_p5_viability: Viability Assessment in the Tox21 HCT-116 p53 Agonism Beta-lactamase Assay, Phase 5 (AID 2283600)
Summary of the method: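 Workflow: seed 4000 cells per well, wait 5 h, add compounds (DMSO, 217-fold dilution), incubate 16 h, load CCF4-AM 2 h, add CellTiter-Glo, read luminescence after 30 min.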
In the case of `Cc1ccccc1[N+](=O)[O-]`, the outcome is reported as “inactive”.
With `CC1=C2C[C@H]3[C@@H](CC=C4C[C@@H](O)CC[C@@]43C)[C@@H]2CC[C@]12O[C@@H]1C[C@H](C)CN[C@H]1[C@H]2C` the outcome was “inactive”.
With `CCC(=O)O[C@H]1CC[C@H]2[C@@H]3CCC4=CC(=O)CC[C@]4(C)[C@H]3CC[C@]12C` the outcome was “inactive”.
In the case of `Oc1ccc(Cl)cc1Cl`, the outcome is reported as “inactive”.
For `O=S(=O)(O)C(F)(F)C(F)(F)C(F)(F)C(F)(F)F`, the outcome was “inactive”.
With `c1ccc(-c2ccccc2)cc1` the outcome was “inactive”.
In the case of `Cc1cc(O)ccc1Cl`, the outcome is reported as “inactive”.
With `C1CC2OC2CC1C1CO1` (centres undefined) the outcome was “inactive”.
For `O=C(O)C(F)(F)C(F)(F)C(F)(F)C(F)(F)C(F)(F)C(F)(F)C(F)(F)C(F)(F)C(F)(F)F`, the outcome was “inactive”.
For `CCCCCCCCOC(=O)c1ccccc1C(=O)OCCCCCCCC`, the outcome was “inactive”.
In the case of `C=CC(N)=O`, the outcome is reported as “inactive”.
For `N#Cc1ccc(N(CC(N)=O)CC(F)(F)F)cc1C(F)(F)F`, the outcome was “inactive”.
In the case of `CC#Cc1cc(C)nc(Nc2ccccc2)n1`, the outcome is reported as “inactive”.
In the case of `CCCCCCOC(=O)c1ccccc1C(=O)OCCCCCC`, the outcome is reported as “inactive”.
For `ClC1=C(Cl)[C@]2(Cl)[C@@H]3[C@@H]4C[C@@H]([C@H]5O[C@@H]45)[C@@H]3[C@@]1(Cl)C2(Cl)Cl`, the outcome was “inactive”.
In the case of `CCOCCOC(C)=O`, the outcome is reported as “inactive”.
For `CCCCCCCCCc1ccc(O)cc1`, the outcome was “inactive”.
